# Sampled rows, rich in hits. Any-hit rate of the full collection: about 2.2%.
# aSyn yeast inh = inhibitors of alpha-synuclein toxicity in yeast; Yeast expressing alpha-synuclein, growth rescue, BacTiter-Glo, 24 h; Potency, µM (series often up to 46.1 µM), inactives show at the highest dose growth rescue (activation), actives largely listed as activators; 0.14% of 370,000 active; further: % of control where 0% means no effect; nearly all actives have a fitted effect of over 65% in size
#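 Readout is rescue of growth in alpha-synuclein-expressing yeast, so inhibitors of toxicity appear as activators. Growth after 24 hr at 30 deg C in galactose medium is quantified by luminescence.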
# Abeta rescue = restores growth of yeast expressing A-beta42 peptide | 0.063% of 410,000 active | AID 1347071 | yeast expressing A-beta42, growth rescue, OD600, 48 h; response scale: 0% DMSO, 100% iron-clioquinol control | Potency, µM (top dose mostly 46.1 µM), usual class: activators; further: nearly all actives have a fitted effect of over 55% in size
#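 Growth rescue measured by 600 nm absorbance after 48 h yeast culture at 30 C with compound. Values normalized between DMSO and an equimolar ferric chloride plus clioquinol control.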
# FUS suppressor = suppressors of FUS proteinopathy in yeast. S. cerevisiae FUS-expressing, growth rescue, OD600, 24 h. Potency, µM (top dose mostly 76.6 µM), most hits filed as activators. 0.24% of 390,000 active. AID 1347120;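 further: plate controls were DMSO vehicle for no effect and reference control for full effect; nearly all actives have a fitted effect of over 55% in size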
#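 Read-out: OD at 600 nm after 24hr at 30C, reporting rescue of FUS-induced yeast toxicity. Cells at OD 0.005 in galactose (2%) minimal medium; compounds tested in a dilution series; CP55940 titration from 92uM final as control.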
# TDP-43 yeast inh = TDP-43 toxicity inhibition in yeast | TDP-43 expressing yeast growth rescue, BacTiter-Glo, 24 h | Potency, µM (doses to about 46.1 µM), for inactives: at the top dose growth rescue (activation), actives largely listed as activators | 1.8% of 410,000 active; further: % of control where 0% means no effect; nearly all actives have a fitted effect of over 50% in size
#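 Readout is BacTiter-Glo luminescence of cell growth, so inhibitors register as activators. TDP-43-expressing yeast at OD600=0.02 in galactose medium, after raffinose pregrowth to mid-log, were incubated with compound for 24 hr at 30 deg C.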
# Mito fusion yeast = blocks mitochondrial division or promotes mitochondrial fusion; S. cerevisiae fusion-defective mutant growth rescue, CellTiterGlo 48 h; Potency, µM (doses to about 46.1 µM), for the others: at the top dose growth rescue (activation), hits mostly activators; 0.23% of 320,000 active; further: % of control where 0% means no effect; nearly all actives have a fitted effect of over 45% in size
#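 S. cerevisiae fusion-defective temperature-sensitive mutants (e.g. fzo1-1, mgm1-5) grown 48 h at 37C in YPEG (ethanol/glycerol non-fermentable) medium with 23 nl compound per well; growth rescue read as CellTiterGlo luminescence.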
# An asterisk follows results filed as active; i = inactive; ? = inconclusive; . = no result given; [ ] = another dose, or the depositor's remark. The call rests on the fitted dose curve; in most records, active means well fitted curve in the direction sought with a large enough effect; inconclusive means small, poorly fitted or top-dose-only effect, or another doubt; inactive means no such curve, though single readings can be large; an effect the other way counts as inactive or inconclusive. Potency means the concentration at half of the fitted maximal effect.
SMILES,aSyn yeast inh,Abeta rescue,FUS suppressor,TDP-43 yeast inh,Mito fusion yeast
COC(=O)CCNC(=O)N1CCN(c2nnc(C)c3c(C)n(-c4ccc(Cl)cc4)nc23)CC1,.,i,i,20.4%,.
COc1ccc(CSc2ncnc3sccc23)cc1F,1.8%,i,i,12.6µM*,3.2%
COc1cccc(NC(=O)c2cnc(SCC(=O)N3CCOCC3)n(C)c2=O)c1,.,i,i,21.2%,.
CCN(c1ccccc1)S(=O)(=O)c1nnc(NC(=O)C2CCCCC2)s1,.,i,i,8.1%,.
Cc1nc(NC(C)c2ccccc2)c2c3c(sc2n1)CCC3 (stereo not drawn),-9.8%,i,i,14.1µM*,6.8%
Cc1ccc(NC(=O)C2CCCN(S(=O)(=O)c3ccc4c(c3)CCCC(=O)N4)C2)cc1Cl (stereo not drawn),8.6%,i,?,20.4%,.
CCOC(=O)c1sc2nc3c(cc2c1N)COC(C)(CC)C3 (stereo not drawn),.,i,i,11.2µM*,3.5%
O=Cc1cccc(OCc2cccc3ccccc23)c1,-1.3%,i,i,14.1µM*,-8.1%
COc1ccc(C(=O)NCCc2csc(-c3ccc(Cl)cc3)n2)cc1,.,i,i,?,.
O=C(c1ccccc1Cl)N(Cc1ccco1)Cc1ccco1,.,i,i,-4.9%,.
Clc1cccc(CSc2ncn(-c3ccccc3)n2)c1,3.7%,i,i,12.6µM*,?
C[C@]12CC[C@H](O)C[C@@H]1CC[C@@H]1[C@@H]2CC[C@@]2(C)[C@H]1CCC(=O)[C@]21CCCO1,-4.1%,i,i,-22.1%,.
Cc1ccc(S(=O)(=O)N2[C@@H](c3ccc(F)cc3)C(C(=O)O)=CC[C@H]2c2cccc(C)c2)cc1,1.8%,i,i,31.6µM*,-2.2%
O=C(COC(=O)C12CC3CC(CC(C3)C1)C2)Nc1ccc(OC(F)F)cc1,.,?,i,17.8µM*,12.0%
CCOc1ccc(-n2c(SCC(=O)Nc3ccc(S(=O)(=O)Nc4cc(C)nc(C)n4)cc3)nnc2-c2ccncc2)cc1,.,.,i,.,.
CCC1CCCCN1C(=O)COC(=O)COc1ccc(Br)cc1 (stereo not drawn),-3.1%,i,i,-32.4%,.
Cc1ccccc1C(=O)N1CCN(c2ncnc3c2cnn3-c2ccccc2)CC1,?,i,?,14.1µM*,2.1%
CN(c1ccccc1)c1nc2ccsc2c(=O)s1,0.4%,i,i,14.1µM*,10.1%
O=C(O)c1cccc(Oc2ccc([N+](=O)[O-])cc2)c1,19.0%,i,i,17.8µM*,0.3%
Cc1c(C(=O)NCc2ccc(F)cc2)sc2nc(-c3ccccc3)cn12,.,i,i,18.6%,.
Cc1cccc(NC(=O)CC2C(=O)OCCN2Cc2ccccc2)c1 (stereo not drawn),.,i,i,14.1µM*,.
CCNC(=O)C1(C)CCN1CCS(=O)(=O)c1ccc(C)cc1 (stereo not drawn),1.0%,i,i,8.2%,.
N#C/C(=C(/O)COC(=O)Cc1c[nH]c2ccccc12)c1nc2ccccc2[nH]1,-0.5%,?,35.5µM*,-0.1%,1.2%
O=C(CCc1ccccc1)NC(=S)Nc1ccccc1[N+](=O)[O-],7.2%,?,i,12.6µM*,-9.0%
COc1cc2c(cc1NC(=O)CSc1nnc(COc3ccccc3)n1Cc1ccco1)oc1ccccc12,.,.,i,.,.
SMILES,aSyn yeast inh,Abeta rescue,FUS suppressor,TDP-43 yeast inh,Mito fusion yeast
Cc1nc(N2CCOCC2)nc(N2CCCCC2C)c1[N+](=O)[O-] (stereo not drawn),-10.6%,i,i,20µM*,17.9%
Cn1cc(C(CO)Cc2ccccc2)c2ccccc21 (stereo not drawn),17.8µM*,i,i,?,11.0%
COC(=O)[C@@]12CCCN1[C@H](c1ccc(-c3ccc4c(c3)OCO4)c(OC)c1)[C@H]1C(=O)N(C)C(=O)[C@H]12,-0.2%,i,?,16.3%,-3.8%
Cc1ccccc1OCCCc1c(C)n[nH]c1C,8.0%,i,i,20µM*,5.7%
CC(C)(C)c1cc(C(=O)Nc2ccc(F)cc2)n(Cc2ccc(F)cc2)n1,-10.6%,?,i,20µM*,6.5%
COCCCNC(=O)C[C@H]1C[C@@]2(C(=O)OC)C(=C[C@H](C(C)C)O[C@@H]2C2CC2)N(CCC2=CCCCC2)C1=O,.,.,i,.,.
CS(=O)(=O)c1ccc(/C=C2\C=Cc3ccccc32)cc1,-0.8%,.,.,.,.
COc1ccc(N(C(=O)c2ccncc2)S(=O)(=O)c2ccc(Cl)cc2)cc1,10µM*,i,i,0.891µM*,-8.9%
O=C(CCS(=O)(=O)c1cccs1)Nc1ccc(C(=O)Nc2ccccc2F)cc1,.,i,i,-6.4%,.
COc1cc(C(O)c2nc(-c3cncnc3)cs2)ccc1F (stereo not drawn),-0.4%,i,i,?,.
C[C@H](NC(=O)OC(C)(C)C)C(=O)N/N=C/C1=Cc2ccccc2OC1,-3.5%,i,i,8.2%,7.0%
COC(=O)c1ccc(OCC2c3cc(OC)c(OC)cc3CCN2C(=O)c2ccccc2C)cc1 (stereo not drawn),2.5%,i,?,?,.
Cc1cccc(N2CCN(C(=O)Cn3c(-c4cccs4)cc4ccccc43)CC2)c1C,.,i,i,15.6%,.
CN(C)c1ccc(C(=C2c3ccccc3-c3ccccc32)c2ccc(N(C)C)cc2)cc1,2.4%,.,.,.,.
Cc1c(-c2ccccc2)c(=O)oc2c(CN3CCOCC3)c(O)ccc12,.,i,i,21.7%[9.22 µM],.
O=C(C[n+]1ccccc1Cl)c1ccccc1,-1.2%,.,.,.,.
C=CCC[C@@H](Cc1ccc(F)cc1)C(=O)OC[C@@H](Cc1c[nH]c2ccccc12)NC(=O)[C@@H](CC=C)CC(=O)N[C@H](CO)Cc1ccccc1,3.1%,i,25.1µM*,9.1%,.
COC(=O)[C@@]12CCCN1[C@H](c1ccc(-c3ccc(OC)cc3)cc1)[C@@H]1C(=O)N(C)C(=O)[C@@H]12,0.9%,i,?,22.4µM*,-12.0%
COc1ccc(-c2nnc(SCc3ccccc3F)o2)cc1,5.1%,i,i,11.2µM*,20.5%
Cc1cc(N2CCCCC2)n2ncc(-c3ccc(Cl)cc3)c2n1,-7.8%,i,11.2µM*,14.1µM*,-3.1%
O=C(O)c1ccc(NCCC2=CCCCC2)c([N+](=O)[O-])c1,0.7%,i,i,15.8µM*,?
N#Cc1cccc2c1-c1ccccc1/C2=N/NC(N)=S,-8.4%,i,i,11.2µM*,18.8%
CCOc1cc(S(=O)(=O)n2ccnc2C(C)C)ccc1Cl,.,i,i,12.3%,0.0%
